Test in all cases: qHTS profiling for inhibitors of Plasmodium falciparum proliferation (AID 504749); also: nearly all actives have a fitted effect of over 60% in size
Details in all cases: P. falciparum in erythrocytes, SYBR Green DNA, 72 h; series mostly up to 28.7 µM

Experiment [1] deals with CP268. The method in brief: (§1)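 Quantitative HTS: compounds pinned into medium, infected erythrocytes added (0.3% parasitemia, 2.5% hematocrit), 72 h culture at 37 C under 5% CO2. Saponin/Triton lysis with SYBR Green I, overnight RT, then fluorescence read.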
In experiment [2] the test system is CP269. In short, it runs like this: as §1
Experiment [3] has as its system CP286. In short, it runs like this: as §1
In experiment [4] the test system is CP291. In short, it runs like this: as §1
Experiment [5] deals with CP297. The method in brief: as §1
Experiment [6] relates to CP305. In short, it runs like this:
as §1

Experiment [7] concerns CP315. In short, it runs like this:
as §1

Experiment [8] has as its system CP325. The method in brief: as §1
The subject of experiment [9] is CP329. The method in brief: as §1
Experiment [10] concerns CP335. In short, it runs like this:
as §1

Records with an inconclusive call do not appear. Activity calls are given as the source filed them. Calls follow the shape of the dose curve; as a rule, active = well fitted inhibition curve with a large enough effect; inconclusive = small, poorly fitted or top-dose-only effect; inactive = flat fitted curve, though single readings scatter.
Potency is read from the fitted curve at half-maximal effect.

For the molecule `CCCCNC(=O)NS(=O)(=O)c1ccc(C)cc1`, the Potency entry in [1], in experiment [2], in [3], in experiment [4], in experiment [5] and in experiment [6] was “inactive” each time. Further, the Potency result in [7], in [8], in experiment [9] and in [10] was “inactive” in each case.

Take `CCCCNc1ccc(C(=O)OCCN(C)C)cc1`: the Potency entry in experiment [1], in experiment [2], in experiment [3], in experiment [4], in experiment [5] and in experiment [6] was “inactive” each time. The Potency result in [7] and in experiment [10] was “inactive” throughout.

Regarding `COC(=O)[C@H]1[C@H]2C[C@@H]3c4[nH]c5cc(OC)ccc5c4CCN3C[C@H]2C[C@@H](OC(=O)c2cc(OC)c(OC)c(OC)c2)[C@@H]1OC`, the Potency in experiment [1] was 15.1 µM (active); in experiment [2], 9.53 µM (active); in experiment [3], 11.2 µM (active); in [4], 15.1 µM (active); in experiment [5] it was 3.38 µM (active); in experiment [7] it was 16.9 µM (active). In addition, the results for the Potency in experiment [8], in experiment [9] and in experiment [10] were 13.5 µM (active), 13.5 µM (active) and 8.49 µM (active), respectively.

As for `NC(Cc1ccc(Cl)cc1)C(=O)O` (centres undefined), the Potency entry in experiment [1], in [2], in experiment [3], in experiment [4], in experiment [5] and in experiment [6] was “inactive” each time. Moreover, the Potency result in [7], in experiment [8], in experiment [9] and in [10] was “inactive” throughout.

Regarding `O=C(O)CP(=O)(O)O`, the Potency entry in [1], in experiment [2], in experiment [3], in experiment [4], in [5] and in experiment [6] was “inactive” each time. For the same molecule, the Potency result in experiment [7], in experiment [8], in experiment [9] and in experiment [10] was “inactive” each time.

On to `CC(C)NNC(=O)c1ccncc1`, for which the Potency result in experiment [1], in experiment [2], in experiment [3], in [4], in experiment [5] and in [6] was “inactive” throughout. Also, the Potency entry in experiment [7], in experiment [8], in experiment [9] and in experiment [10] was “inactive” in each case.

Consider `C#CCN(C)CCCOc1ccc(Cl)cc1Cl`, for which the Potency result in experiment [1], in experiment [2], in [3], in experiment [4], in experiment [5] and in experiment [6] was “inactive” throughout. The Potency result in [7], in experiment [8], in [9] and in experiment [10] was “inactive” each time.

As to `NC(=O)c1cn(Cc2c(F)cccc2F)nn1`, the Potency entry in experiment [1], in [2], in experiment [3], in experiment [4], in [5] and in experiment [6] was “inactive” in each case. Moreover, the Potency entry in [7], in experiment [8], in [9] and in experiment [10] was “inactive” in each case.

`Cc1scc2c1N(C(=O)CN1CCN(C)CC1)c1ccccc1NC2=O`: the Potency result in experiment [1], in experiment [2], in [3], in [4], in experiment [5] and in [6] was “inactive” in each case. Further, the Potency result in [7], in experiment [8], in [9] and in experiment [10] was “inactive” in each case.

As to `Cc1ccc(=O)n(-c2ccccc2)c1`, the Potency entry in experiment [1], in experiment [2], in [3], in [4], in experiment [5] and in experiment [6] was “inactive” throughout. Further, the Potency entry in [7], in experiment [8], in [9] and in [10] was “inactive” each time.

Take `CC(C)(Oc1ccc(CCNC(=O)c2ccc(Cl)cc2)cc1)C(=O)O`: the Potency result in experiment [1], in [2], in experiment [3], in experiment [4], in experiment [5] and in experiment [6] was “inactive” each time. Further, the Potency entry in experiment [7], in experiment [8], in experiment [9] and in experiment [10] was “inactive” in each case.

In the case of `Cc1nc2ccccn2c(=O)c1CCN1CCC(C(=O)c2ccc(F)cc2)CC1`, the Potency result in experiment [1], in [2], in experiment [5], in experiment [6], in experiment [7] and in experiment [8] was “inactive” each time. For the same molecule, the Potency entry in [9] is “inactive”.

In the case of `CCC(=O)c1ccc2c(c1)N(CCCN(C)C)c1ccccc1S2`, the Potency entry in experiment [5] and in experiment [7] was “inactive” each time.

With `CCOC(=O)c1cnc2c(cnn2CC)c1NN=C(C)C`, the Potency result in [2], in experiment [4], in experiment [6], in [7], in [8] and in experiment [9] was “inactive” throughout. The Potency entry in [10] is “inactive”.

As to `CN(C)C/C=C(/c1ccc(Br)cc1)c1cccnc1`, the Potency entry in experiment [1], in experiment [2], in [3], in [6], in experiment [7] and in experiment [8] was “inactive” in each case. For the same molecule, the Potency entry in experiment [9] and in experiment [10] was “inactive” in each case.

For the molecule `NC(N)=NC(=O)Cc1c(Cl)cccc1Cl`, the Potency entry in experiment [1] is “inactive”. The Potency in experiment [9] was 6.01 µM (active); in [10], 9.53 µM (active).

In the case of `COc1cc(C(=O)OCCCN2CCCN(CCCOC(=O)c3cc(OC)c(OC)c(OC)c3)CC2)cc(OC)c1OC`, the Potency is 7.57 µM (active) in [2], 10 µM (active) in experiment [3] and 4.78 µM (active) in experiment [10].

Regarding `COC(=O)[C@@H](N)Cc1ccc(O)c(O)c1`, the Potency entry in experiment [1], in experiment [3], in experiment [4], in experiment [5], in experiment [6] and in experiment [7] was “inactive” in each case. For the same molecule, the Potency entry in [8] and in experiment [9] was “inactive” throughout.

With `CN(C)CCCN1c2ccccc2Sc2ccccc21`, the Potency entry in experiment [5] was “inactive”.

For `CCCC(C(=O)OCCN(CC)CC)(c1ccccc1)c1ccccc1`, the Potency was 12 µM (active) in experiment [2], 12.6 µM (active) in [3], 13.5 µM (active) in experiment [4] and 8.49 µM (active) in experiment [10].

Consider `CC(C)(C)c1ccc(C(=O)CCCN2CCC(OC(c3ccccc3)c3ccccc3)CC2)cc1`, for which the Potency in experiment [2] is 7.57 µM (active); in [3], 8.91 µM (active); in experiment [6] it was 10.7 µM (active); in experiment [10], 6.75 µM (active). Further, the Potency result in [7] was “inactive”.

In the case of `O=C(O)CN(CCN(CC(=O)O)CC(=O)O)CCN(CC(=O)O)CC(=O)O`, the Potency result in [2], in experiment [3], in experiment [5], in [7], in experiment [8] and in experiment [9] was “inactive” in each case. Moreover, the Potency result in experiment [10] was “inactive”.

Consider `CCOC(=O)C1=C(C)NC(C)=C(C(=O)OC)C1c1cccc(Cl)c1Cl` (centres undefined), for which the Potency result in [1], in experiment [2], in [3], in [5], in experiment [6] and in [7] was “inactive” throughout. Besides, the Potency result in experiment [8] is “inactive”.

Turning to `O=C(CCCN1CCC(O)(c2cccc(C(F)(F)F)c2)CC1)c1ccc(F)cc1`, the Potency in experiment [3] is 10 µM (active); in experiment [10] it was 9.53 µM (active).

Consider `CCOC(=O)C1=C(C)NC(C)=C(C(=O)OC)C1c1cccc([N+](=O)[O-])c1` (centres undefined), for which, in experiment [7], the Potency entry is “inactive”.

In the case of `CC(C)[N+](C)(CCOC(=O)C1c2ccccc2Oc2ccccc21)C(C)C`, the Potency result in experiment [7] is “inactive”.

As for `CCCN1C[C@H](CSC)C[C@@H]2c3cccc4[nH]cc(c34)C[C@H]21`, the Potency result in experiment [2], in [5], in experiment [6], in [7], in experiment [8] and in experiment [9] was “inactive” each time.

As to `O=C1NCN(c2ccccc2)C12CCN(CCCC(c1ccc(F)cc1)c1ccc(F)cc1)CC2`, the Potency was 8.49 µM (active) in experiment [1]; 7.08 µM (active) in experiment [3]; 7.57 µM (active) in experiment [6]; 4.78 µM (active) in [9]; 4.78 µM (active) in experiment [10].

Consider `CN(C)CC[C@@H](c1ccc(Br)cc1)c1ccccn1`, for which the Potency entry in experiment [3], in experiment [6], in experiment [7] and in experiment [8] was “inactive” in each case.

For `CC(C)COCC(CN(Cc1ccccc1)c1ccccc1)N1CCCC1` (centres undefined), the Potency entry in experiment [8] and in [9] was “inactive” each time.

Turning to `Cc1nc2sccn2c(=O)c1CCN1CCC(=C(c2ccc(F)cc2)c2ccc(F)cc2)CC1`, the Potency entry in experiment [1], in experiment [6], in [7], in [8] and in experiment [9] was “inactive” throughout.

`CCN(CC)CCOCCOC(=O)C1(c2ccccc2)CCCC1`: the Potency in experiment [1] is 15.1 µM (active); in experiment [2], 13.5 µM (active); in experiment [3], 12.6 µM (active); in experiment [5], 6.75 µM (active); in [6] it was 13.5 µM (active); in experiment [8], 15.1 µM (active). Moreover, in [10], the Potency was 9.53 µM (active). Moreover, the Potency entry in experiment [7] and in experiment [9] was “inactive” each time.

The values are drawn from PubChem BioAssay (NCATS).
